The panel holds about 83,000 compounds, 20% with a hit somewhere; the sample as a whole holds those more often.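 Compound tested at a single concentration for 48 hours in 96-well plates; a percent growth value below 10 was scored as active.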 A number with no mark means an inactive call. Active and inactive are the calls of the source.
Legend:
Assay in all cases: NCI-60 one-dose screen, 48 h (100 = growth as untreated, 0 = no growth, -100 = all killed)
Conditions in all cases: 10 µM unless noted
NCI-H23 lung = tested on: NCI-H23 lung
NCI-H226 lung = tested on: NCI-H226 lung
NCI-H322M lung = tested on: NCI-H322M lung
HOP-62 NSCLC = tested on: HOP-62 NSCLC
NCI-H460 lung = tested on: NCI-H460 lung
HOP-92 NSCLC = tested on: HOP-92 NSCLC
NCI-H522 lung = tested on: NCI-H522 lung
A549/ATCC NSCLC = tested on: A549/ATCC NSCLC
786-0 renal = tested on: 786-0 renal
COLO 205 colon = tested on: COLO 205 colon
DU-145 prostate = tested on: DU-145 prostate
K-562 leukemia = tested on: K-562 leukemia
MALME-3M melanoma = tested on: MALME-3M melanoma
MDA-MB-231 breast = tested on: MDA-MB-231 breast
RXF 393 renal = tested on: RXF 393 renal
SF-268 CNS = tested on: SF-268 CNS
SF-295 CNS = tested on: SF-295 CNS
SF-539 CNS = tested on: SF-539 CNS
UACC-257 melanoma = tested on: UACC-257 melanoma
M14 melanoma = tested on: M14 melanoma

SMILES | growth (NCI-H23 lung) | growth (NCI-H226 lung) | growth (NCI-H322M lung) | growth (HOP-62 NSCLC) | growth (NCI-H460 lung) | growth (HOP-92 NSCLC) | growth (NCI-H522 lung) | growth (A549/ATCC NSCLC) | growth (786-0 renal) | growth (COLO 205 colon) | growth (DU-145 prostate) | growth (K-562 leukemia) | growth (MALME-3M melanoma) | growth (MDA-MB-231 breast) | growth (RXF 393 renal) | growth (SF-268 CNS) | growth (SF-295 CNS) | growth (SF-539 CNS) | growth (UACC-257 melanoma) | growth (M14 melanoma)
Cc1ccc(-c2cn(C/C=C3\C=CN(S(=O)(=O)c4ccccc4)CC3)nn2)cc1 | 96.1% | 99.5% | 95.8% | 97.6% | 99.1% | 92.7% | 93.3% | 104% | 101% | 129% | 118% | 89.5% | 104% | 97.5% | 123% | 99.3% | 99.3% | 100% | 106% | 92.5%
C=C(C)[C@@H]1CC[C@]2(C(N)=O)CC[C@]3(C)[C@H](CC[C@@H]4[C@@]5(C)C/C(=C/c6cccnc6)[C@H](O)C(C)(C)[C@@H]5CC[C@]43C)[C@@H]12 | 28.1% [100 µM] | 22.8% [100 µM] | 35.6% [100 µM] | 27.5% [100 µM] | 5.04% [100 µM] (active) | 23.4% [100 µM] | 8.63% [100 µM] (active) | 23.1% [100 µM] | 22.7% [100 µM] | -36.6% [100 µM] (active) | 38.2% [100 µM] | 5.36% [100 µM] (active) | 5.89% [100 µM] (active) | 28.9% [100 µM] | 13.4% [100 µM] | 45.6% [100 µM] | 23.9% [100 µM] | 25.1% [100 µM] | 38% [100 µM] | 33.8% [100 µM]
CC1(C)CC[C@]2(C(=O)OC(=O)[C@]34CCC(C)(C)C[C@@H]3C3=CC[C@@H]5[C@@]6(C)CCC(=O)C(C)(C)[C@@H]6CC[C@@]5(C)[C@]3(C)CC4)CC[C@]3(C)C(=CC[C@@H]4[C@@]5(C)CCC(=O)C(C)(C)[C@@H]5CC[C@]43C)[C@H]2C1 | 58.9% [100 µM] | 68.1% [100 µM] | 86.9% [100 µM] | 74.7% [100 µM] | 58.3% [100 µM] | 45.6% [100 µM] | 56.2% [100 µM] | 76.5% [100 µM] | 64.1% [100 µM] | 88.6% [100 µM] | 77.4% [100 µM] | 36.4% [100 µM] | 81.2% [100 µM] | 45.7% [100 µM] | 62.6% [100 µM] | 63.4% [100 µM] | 76.5% [100 µM] | 61.6% [100 µM] | 69% [100 µM] | 77.9% [100 µM]
Cc1ccc(S(=O)(=O)Nc2ccccc2)cc1N | 90.8% | 95.6% | 97% | 86.2% | 99.5% | 75.2% | 23.5% | 81.3% | 99.8% | 119% | 108% | 78.3% | 133% | 83.9% | 94.5% | 94.8% | 119% | 106% | 92.3% | 96.2%
CC1(C)CC(=O)c2c(ccc(C(=O)C[C@@H](N)CO)c2N)O1 | 45.9% | 27.5% | 5.96% (active) | 2.01% (active) | 4.1% (active) | 82.7% | 20.1% | 15.3% | 66.7% | 17.9% | 18.2% | 25.9% | 51.2% | 20.4% | 16.6% | 14.9% | 21.2% | -3.9% (active) | 16.6% | -37.5% (active)
Cc1cc(C)c(O)c(CNCCCCCCNCc2cc(C)cc(C)c2O)c1 | 56% | 81.6% | -12.6% (active) | 17.6% | -62.6% (active) | 12.1% | -13% (active) | 32% | 54.5% | -72.8% (active) | 7.45% (active) | -63% (active) | -81.9% (active) | -44% (active) | -2.77% (active) | 23.9% | -83.6% (active) | -85.3% (active) | -80.6% (active) | -79.9% (active)
COc1ccc(-c2ccc(NNC(=O)c3ccc(F)cc3)nn2)cc1OC | 83.7% | 70% | 72.2% | 57.6% | 93.2% | 8.49% (active) | 72.8% | 72.4% | 63.4% | 75.6% | 65.6% | 55% | 98.8% | 36.2% | 19.5% | 58.2% | 84.7% | 65.8% | 102% | 100%
FC(F)(F)c1ccc2c(c1)Sc1ccccc1N2 | 96.4% | 94% | 103% | 97% | 104% | 79.9% | 84.9% | 95.4% | 89.6% | 110% | 97.1% | 93.6% | 100% | 99.5% | 96.6% | 92.9% | 97.2% | 97.8% | 112% | 98.3%
O=C(NNc1ccc(-c2ccccc2)nn1)c1ccccc1 | 99.6% | 102% | 94.7% | 104% | 100% | 91.6% | 97.8% | 106% | 93.3% | 107% | 104% | 92.2% | 100% | 97.4% | 110% | 95% | 94.3% | 102% | 103% | 98.8%
